Test results: PubChem BioAssay (NCATS)
“And” between values parts separate entries of the source, which are not always exact repeats. Equal entries are not always repeated. Results filed as inconclusive are left out. A call without a number means that no potency is given here. The source made the active and inactive calls. Unless noted, calls come from the whole dose curve; as a rule, active = well fitted curve in the direction sought with a large enough effect; inconclusive = small, poorly fitted or top-dose-only effect, or another doubt; inactive = no such curve, though single readings can be large; an effect the other way counts as inactive or inconclusive.

Legend:
[1] = AP1 Signaling Pathway (AID 357; active = well fitted curve in either direction with a large enough effect, not every such curve was filed as active;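 note: ME-180 reporter cells stimulated with EGF at its EC50 level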); conditions: ME-180 AP-1-bla reporter, EGF-induced, beta-lactamase ratio, 5 h
How it was run: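 Cells are seeded overnight, exposed to compound titrations and an EC50 level of EGF for 5 hours at 37 °C, then loaded with CCF4 dye for 2.5 hours. Beta-lactamase activity under the AP-1 element is read as a blue/green ratio.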

[2] = molecular target: Cytochrome P450 1A2 (Homo sapiens) (UniProt P05177); experiment: p450-cyp1a2 (AID 410; calls by dose curve)
Sequence of Cytochrome P450 1A2 (Homo sapiens) (P05177 whole entry, looked up): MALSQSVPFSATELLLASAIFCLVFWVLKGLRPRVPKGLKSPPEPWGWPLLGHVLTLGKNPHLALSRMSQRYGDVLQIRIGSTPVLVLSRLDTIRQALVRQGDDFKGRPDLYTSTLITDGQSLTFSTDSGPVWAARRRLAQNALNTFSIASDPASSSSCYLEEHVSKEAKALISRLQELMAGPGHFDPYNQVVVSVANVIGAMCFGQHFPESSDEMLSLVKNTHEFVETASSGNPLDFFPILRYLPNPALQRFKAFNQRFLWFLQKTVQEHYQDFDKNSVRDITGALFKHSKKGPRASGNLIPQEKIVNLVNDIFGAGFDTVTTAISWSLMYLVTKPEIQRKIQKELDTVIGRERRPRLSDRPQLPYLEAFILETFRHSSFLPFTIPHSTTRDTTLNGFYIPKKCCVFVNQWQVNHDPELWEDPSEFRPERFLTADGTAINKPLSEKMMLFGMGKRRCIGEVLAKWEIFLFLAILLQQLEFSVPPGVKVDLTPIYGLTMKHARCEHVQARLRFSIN
How it was run: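 Luminescent readout of luciferin formed from Luciferin-ME by human CYP1A2; data normalized against complete inhibition by 57 uM furafylline. Enzyme 20nM, substrate 100uM at Km, 100mM KPO4 buffer, 60 min reaction at room temperature.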

[3] = NFAT Signaling Pathway (AID 444; active = well fitted curve in either direction with a large enough effect, not every such curve was filed as active;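 note: carbachol stimulus at about its EC50 of 1 µM final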); conditions: Jurkat NFAT-bla M1, carbachol, beta-lactamase ratio, 5 h
How it was run: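 Jurkat cells carrying an NFAT-driven β-lactamase reporter and co-transfected muscarinic M1 receptor were treated with compound plus carbachol (1 uM final, an EC50 level) for 5 h at 37 °C. CCF4 loading followed for 1 h at RT; 460/530 nm ratio gave %activity.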

[4] = Stat Signaling Pathway (AID 446; active = well fitted curve in either direction with a large enough effect, not every such curve was filed as active;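 note: ME-180 cervical cancer cells given 40 pM IL-6 alongside compound; SIE-controlled beta-lactamase reporter measured as 460/530 nm FRET emission ratio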); conditions: ME-180 SIE beta-lactamase reporter, IL-6 stimulated, 5 h
How it was run: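 Screening format detects activators and inhibitors alike: ME-180 SIE-bla cells stimulated at 40 pM IL-6 for 5 hrs with compound, then dual-emission beta-lactamase read at 405 nm excitation.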

[5] = molecular target: Glucocorticoid receptor (Homo sapiens) (UniProt P04150); experiment: GR-GFP Redistribution (AID 450;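 active = compounds whose dose series gives a full or clear partial fitted curve of increased nuclear translocation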; note: potency is the fitted concentration of half-maximal effect); conditions: U2OS GR-GFP nuclear translocation, laser cytometry, 2 h
Sequence of Glucocorticoid receptor (Homo sapiens) (P04150 whole entry, looked up, the tested form may be a part): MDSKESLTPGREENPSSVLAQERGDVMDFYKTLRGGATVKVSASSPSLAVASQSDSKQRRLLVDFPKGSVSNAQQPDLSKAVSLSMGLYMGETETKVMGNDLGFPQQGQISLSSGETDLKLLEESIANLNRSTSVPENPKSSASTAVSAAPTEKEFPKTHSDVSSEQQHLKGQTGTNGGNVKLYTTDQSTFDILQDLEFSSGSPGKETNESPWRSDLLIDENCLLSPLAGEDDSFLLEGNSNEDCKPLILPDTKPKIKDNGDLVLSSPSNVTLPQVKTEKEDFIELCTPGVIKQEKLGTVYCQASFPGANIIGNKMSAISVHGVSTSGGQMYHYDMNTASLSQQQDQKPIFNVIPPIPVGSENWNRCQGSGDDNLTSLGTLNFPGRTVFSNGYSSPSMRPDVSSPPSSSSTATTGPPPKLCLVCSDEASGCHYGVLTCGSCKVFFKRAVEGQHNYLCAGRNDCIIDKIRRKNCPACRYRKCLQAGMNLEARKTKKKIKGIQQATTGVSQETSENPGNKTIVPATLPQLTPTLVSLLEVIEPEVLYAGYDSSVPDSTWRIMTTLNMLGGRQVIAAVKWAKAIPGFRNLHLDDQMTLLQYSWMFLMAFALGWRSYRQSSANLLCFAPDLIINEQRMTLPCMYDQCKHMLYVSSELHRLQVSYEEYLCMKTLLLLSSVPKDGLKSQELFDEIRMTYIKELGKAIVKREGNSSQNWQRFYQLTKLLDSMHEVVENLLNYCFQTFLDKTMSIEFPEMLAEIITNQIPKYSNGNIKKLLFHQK

[6] = molecular target: Glucocorticoid receptor (Homo sapiens) (UniProt P04150); experiment: GR-EFC Redistribution (AID 451; calls by dose curve; note: potency is the fitted concentration of half-maximal effect); conditions: CHO-K1 GR-EFC translocation, beta-gal luminescence, 2 h
How it was run: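 CHO-K1 cells stably expressing nuclear-localized β-gal enzyme acceptor and GR fused C-terminally to the enzyme donor fragment; ligand-driven nuclear translocation restores β-gal by complementation. Compounds titrated up to 46 uM final, 2 h at 37 °C; luminescence read.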

[7] = molecular target: Mitogen-activated protein kinase 10 (Mus musculus) (UniProt Q61831); experiment: JNK3 AlphaScreen Assay (AID 530; active = well fitted curve in either direction with a large enough effect, not every such curve was filed as active;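 note: kinase came from lysate of stimulated human HepG2 cells; signal reports phosphorylation of biotinylated GST-cJun 1-79 at Ser73 with 10 µM ATP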)
How it was run: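 Inhibitors reduce antibody binding to phosphorylated biotin-cJun, lowering AlphaScreen luminescence. Lysates from HepG2 cells pre-activated by IL-1beta plus TNF-alpha supplied JNK3; compounds were titrated.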

[8] = molecular target: 3',5'-cyclic-AMP phosphodiesterase 4B (Homo sapiens) (UniProt Q07343); experiment: qHTS Assay for Inhibitors of PDE-IV (AID 607; active = well fitted activation curve with a large enough effect in the main read-out, with a control signal flat, not every such curve was filed as active)
Sequence of 3',5'-cyclic-AMP phosphodiesterase 4B (Homo sapiens) (Q07343 whole entry, looked up): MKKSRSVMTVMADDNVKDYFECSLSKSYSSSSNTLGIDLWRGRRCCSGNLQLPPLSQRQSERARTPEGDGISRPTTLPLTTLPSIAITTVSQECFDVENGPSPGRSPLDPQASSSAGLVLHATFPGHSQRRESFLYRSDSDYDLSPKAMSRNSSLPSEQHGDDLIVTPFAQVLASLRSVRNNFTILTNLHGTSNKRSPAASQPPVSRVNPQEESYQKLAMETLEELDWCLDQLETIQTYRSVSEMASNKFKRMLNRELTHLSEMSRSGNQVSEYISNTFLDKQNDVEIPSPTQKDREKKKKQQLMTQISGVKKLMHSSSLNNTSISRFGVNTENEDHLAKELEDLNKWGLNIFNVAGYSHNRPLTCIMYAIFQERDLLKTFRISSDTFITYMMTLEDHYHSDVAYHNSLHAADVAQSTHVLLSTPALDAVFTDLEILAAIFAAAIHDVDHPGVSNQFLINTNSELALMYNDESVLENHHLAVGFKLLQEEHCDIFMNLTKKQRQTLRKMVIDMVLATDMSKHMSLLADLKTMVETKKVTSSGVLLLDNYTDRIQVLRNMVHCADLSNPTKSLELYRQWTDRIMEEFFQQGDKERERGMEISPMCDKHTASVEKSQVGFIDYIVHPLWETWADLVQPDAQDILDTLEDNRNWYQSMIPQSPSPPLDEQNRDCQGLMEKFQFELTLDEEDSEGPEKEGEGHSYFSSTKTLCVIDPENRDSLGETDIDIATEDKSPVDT
How it was run: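 The readout is membrane depolarisation from a cAMP-sensing CNG channel, detected with a potential dye at ex 535/em 590. Cells were HEK293-derived (endogenous PDE-IV) at 1000 cells/well, titrated up to 22.9 uM final.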

[9] = molecular target: Guanine nucleotide-binding protein G(i) subunit alpha-1 (Homo sapiens) (UniProt P63096); experiment: qHTS Assay for Inhibitors of RGS12 GoLoco Motif Activity (Green Fluorophore) (AID 879);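 note: negative values mean loss of peptide binding seen as reduced polarization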
Sequence of Guanine nucleotide-binding protein G(i) subunit alpha-1 (Homo sapiens) (P63096 whole entry, looked up): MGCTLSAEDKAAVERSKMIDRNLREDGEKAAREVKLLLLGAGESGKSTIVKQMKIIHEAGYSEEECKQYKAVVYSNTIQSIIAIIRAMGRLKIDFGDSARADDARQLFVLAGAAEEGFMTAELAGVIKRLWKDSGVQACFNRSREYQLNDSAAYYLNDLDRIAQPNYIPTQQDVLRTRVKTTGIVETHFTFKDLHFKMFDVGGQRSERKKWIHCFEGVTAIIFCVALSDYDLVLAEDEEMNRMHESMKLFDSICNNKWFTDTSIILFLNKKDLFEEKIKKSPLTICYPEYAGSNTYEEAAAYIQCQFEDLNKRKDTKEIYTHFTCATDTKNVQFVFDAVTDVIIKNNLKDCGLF
How it was run: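 Fluorescence polarization assay: 50 nM Gαi1 with 10 nM FITC-labeled RGS12 GoLoco peptide in 10 mM Tris pH 7.5, 150 mM NaCl, 0.1 mM GDP, 0.05% NP40, 10 min at room temperature with compound.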

[10] = molecular target: Cytochrome P450 3A4 (Homo sapiens) (UniProt P08684); experiment: qHTS Assay for Activators of Cytochrome P450 3A4 (AID 885); note: nearly all actives have a fitted effect of over 65% in size
How it was run: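 Steps: enzyme/substrate mix dispensed; compound added, 10 min RT; NADPH regeneration solution added, 60 min RT; luciferin detection buffer stops reaction; 20 min later luminescence measured.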

[11] = molecular target: Pyruvate kinase (Leishmania mexicana) (UniProt Q27686); experiment: qHTS Validation Assay for Inhibitors of Leishmania Mexicana Pyruvate Kinase (AID 945)
Sequence of Pyruvate kinase (Leishmania mexicana) (Q27686 2-499 E452W): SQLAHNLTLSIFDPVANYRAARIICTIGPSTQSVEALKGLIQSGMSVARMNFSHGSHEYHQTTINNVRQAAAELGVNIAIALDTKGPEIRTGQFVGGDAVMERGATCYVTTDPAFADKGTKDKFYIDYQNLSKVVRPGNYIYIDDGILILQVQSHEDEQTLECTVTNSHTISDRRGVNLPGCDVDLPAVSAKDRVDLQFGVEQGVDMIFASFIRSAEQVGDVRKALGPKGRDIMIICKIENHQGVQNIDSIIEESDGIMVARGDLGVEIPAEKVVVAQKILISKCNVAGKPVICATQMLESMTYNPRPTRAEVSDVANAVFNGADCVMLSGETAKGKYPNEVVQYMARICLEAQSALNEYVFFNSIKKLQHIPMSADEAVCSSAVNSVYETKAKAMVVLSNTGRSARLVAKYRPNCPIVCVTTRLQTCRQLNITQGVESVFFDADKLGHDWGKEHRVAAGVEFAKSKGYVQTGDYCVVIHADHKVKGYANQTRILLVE
How it was run: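 Luminescent ATP detection (PKLight) after a 1 h room-temperature reaction of 0.2 nM LmPYK E451W mutant with 0.5 mM PEP and 0.1 mM ADP at pH 7.2. Activity is normalized to DMSO-only control wells.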

[12] = molecular target: Pyruvate kinase PKM (Homo sapiens) (UniProt P14618); experiment: qHTS Assay for Activators of Human Muscle Pyruvate Kinase (AID 954; active = well fitted curve in the direction sought with a large enough effect, not every such curve was filed as active)
Sequence of Pyruvate kinase PKM (Homo sapiens) (P14618 whole entry, looked up): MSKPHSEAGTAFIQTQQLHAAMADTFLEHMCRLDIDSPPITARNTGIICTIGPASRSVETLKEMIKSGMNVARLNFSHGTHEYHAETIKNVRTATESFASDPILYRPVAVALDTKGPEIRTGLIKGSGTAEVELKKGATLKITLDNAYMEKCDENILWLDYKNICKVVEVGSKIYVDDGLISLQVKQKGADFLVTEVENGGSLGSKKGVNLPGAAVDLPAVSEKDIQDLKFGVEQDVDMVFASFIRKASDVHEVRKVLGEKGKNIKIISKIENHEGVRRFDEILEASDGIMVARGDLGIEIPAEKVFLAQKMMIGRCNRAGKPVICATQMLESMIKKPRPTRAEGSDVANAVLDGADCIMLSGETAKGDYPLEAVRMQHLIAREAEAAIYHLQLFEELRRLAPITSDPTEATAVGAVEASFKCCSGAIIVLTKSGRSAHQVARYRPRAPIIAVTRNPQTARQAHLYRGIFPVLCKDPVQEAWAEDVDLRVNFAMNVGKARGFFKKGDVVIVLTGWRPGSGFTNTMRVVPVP
How it was run: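 Reaction: 0.1 nM purified PKM2 with 0.5 mM phosphoenolpyruvate and 0.1 mM ADP, room temperature, 1 h. Readout: luciferase-based ATP luminescence after stop reagent. Activators judged against a 0.3 nM enzyme column.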

[13] = molecular target: alpha-glucosidase (Oryza sativa, rice) (UniProt Q653V4); experiment: Counterscreen for Glucocerebrosidase Inhibitors: qHTS Assay for Rice alpha-Glucosidase at pH 5.0 (AID 997)
How it was run: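 Rice alpha-glucosidase (4 nM final) with 400 uM 4-methylumbelliferyl-alpha-D-glucopyranoside in citrate buffer pH 5.0, 20 min at room temperature, stopped at pH 10; fluorescence 365/440 nm, compounds 0.7 nM–77 uM, AC50 from Hill fits.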

[14] = qHTS Assay for Lipid Storage Modulators (AID 1519; calls by dose curve); conditions: Drosophila S3 cells, BODIPY lipid droplet/cell ratio, laser cytometry, cells loaded with oleic acid
How it was run: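 Cells seeded at 5,000 per well were treated with compounds over a concentration series and loaded with oleic acid (400 uM, as added). Lipid droplet fluorescence (488 nm excitation, 500-530 nm channel) was read by laser-scanning cytometry and normalized to 20 uM Triacsin C.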

[15] = molecular target: Ubiquitin carboxyl-terminal hydrolase 1 (Homo sapiens) (UniProt O94782); experiment: Inhibitors of USP1/UAF1: Pilot qHTS (AID 504865);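 note: rhodamine fluorescence freed from ubiquitin-rhodamine substrate followed over time; top concentration of the series differs between compounds; nearly all actives have a fitted effect of over 35% in size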
How it was run: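 Enzyme-free wells gave the negative control, while test wells held 1nM USP1/UAF1 preincubated with compound for 15 min at room temperature. Ub-Rho at 150nM final started the reaction, and fluorescence at 480/540 nm was recorded kinetically.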

[16] = molecular target: DNA dC->dU-editing enzyme APOBEC-3G (Homo sapiens) (UniProt Q9HC16); experiment: qHTS for inhibitors of Vif-A3G interactions: Validation (AID 588379)
Sequence of DNA dC->dU-editing enzyme APOBEC-3G (Homo sapiens) (Q9HC16 whole entry, looked up): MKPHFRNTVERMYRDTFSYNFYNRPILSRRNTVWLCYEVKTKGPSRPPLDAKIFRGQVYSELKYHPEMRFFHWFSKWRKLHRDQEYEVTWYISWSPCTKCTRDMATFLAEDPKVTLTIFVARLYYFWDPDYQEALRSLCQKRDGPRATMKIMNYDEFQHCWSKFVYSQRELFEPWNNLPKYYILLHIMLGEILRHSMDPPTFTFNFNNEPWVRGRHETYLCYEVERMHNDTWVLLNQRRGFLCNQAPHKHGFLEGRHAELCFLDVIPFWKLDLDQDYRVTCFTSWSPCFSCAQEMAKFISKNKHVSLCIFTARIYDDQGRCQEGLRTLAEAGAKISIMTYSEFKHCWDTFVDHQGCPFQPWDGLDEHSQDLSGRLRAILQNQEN
How it was run: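 HeLa cells stably expressing Vif and A3G-eYFP, 700 cells/well, incubated overnight at 37 deg C, then exposed to compound overnight at 37 deg C. Inhibition of Vif-mediated degradation read as increased yellow fluorescence (Ex 488/Em 500-530) by laser-scanning cytometry.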

[17] = tested on: Zika virus NS2B-NS3 protease; experiment: Primary screen GU AMC qHTS for Zika virus inhibitors (AID 1347154); note: nearly all actives have a fitted effect of over 70% in size
How it was run: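 Unlinked Zika NS2B hydrophilic domain/NS3 protease domain noncovalent complex (25 nM final) in 10 mM Tris-HCl pH 8.0, 0.01% Tween 20, with AMC peptide substrate. Fluorescence (ex 340, em 450 nm) change over 15 min, room temperature; percent inhibition fitted to 4-parameter Hill equation.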

[18] = Primary qHTS for small molecule stabilizers of the endoplasmic reticulum resident proteome: Secreted ER Calcium Modulated Protein (SERCaMP) assay (AID 1508630)
How it was run: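 GLuc-SERCaMP-expressing SH-SY5Y cells, pretreated 16 h with compound, are challenged with thapsigargin to empty ER calcium stores; after 4 h, coelenterazine is added directly to the medium and luminescence is imaged.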

[19] = qHTS Assay for Identification of Small Molecule Antagonists for NFkB Signaling Pathway (AID 895; active = well fitted inhibition curve with a large enough effect in the signal ratio, with a control signal flat, not every such curve was filed as active; the % refers to the signal ratio)
How it was run: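 NFkB-bla ME-180 cervical carcinoma cells with beta-lactamase reporter under NFkB response element; compounds added, then TNF alpha at 10 pM final (EC50), 5 h at 37 C. LiveBLAzer substrate 2 h, room temperature; emission 460/530 nm at 405 nm excitation.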

[20] = qHTS Assay for Identification of Small Molecule Agonists for Thrombopoietin (TPO) Signaling Pathway (AID 917)
How it was run: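 IL-3-dependent murine pro-B Ba/F3 cells, stably transfected with human TPO receptor and GpIIb-promoter luciferase, are incubated 24 hrs at 37 C with test compound and 26 pM TPO; luciferase signal is read after 10 min at room temperature.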

[21] = molecular target: Muscarinic acetylcholine receptor M1 (Rattus norvegicus) (UniProt P08482); experiment: qHTS Assay for Antagonists of Acetylcholine Muscarinic M1 Receptor: Measurement of IP-One Response (AID 944); note: nearly all actives have a fitted effect of over 75% in size
Sequence of Muscarinic acetylcholine receptor M1 (Rattus norvegicus) (P08482 whole entry, looked up): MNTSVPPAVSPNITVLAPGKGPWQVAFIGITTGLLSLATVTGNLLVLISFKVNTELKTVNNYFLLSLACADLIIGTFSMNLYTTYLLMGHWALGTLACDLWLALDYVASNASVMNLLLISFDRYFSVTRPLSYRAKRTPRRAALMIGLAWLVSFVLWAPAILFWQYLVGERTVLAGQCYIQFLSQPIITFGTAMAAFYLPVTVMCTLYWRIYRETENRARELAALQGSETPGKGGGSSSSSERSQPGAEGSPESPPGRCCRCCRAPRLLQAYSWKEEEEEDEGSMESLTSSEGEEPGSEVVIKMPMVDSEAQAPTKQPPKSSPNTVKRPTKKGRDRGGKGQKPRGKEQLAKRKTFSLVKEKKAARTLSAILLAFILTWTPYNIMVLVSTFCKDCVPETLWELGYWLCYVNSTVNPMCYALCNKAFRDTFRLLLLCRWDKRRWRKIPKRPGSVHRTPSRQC
How it was run: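 M1-CHO (rat), 2000 cells/well, overnight recovery; cpd 10 min; carbachol EC80 (200 nM), 30 min, HEPES buffer + 50 mM LiCl pH 7.4; IP-One HTRF, Ex 337, Em 620/665 nm.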

[22] = molecular target: Alpha-galactosidase A (Homo sapiens) (UniProt P06280); experiment: Counterscreen for Glucocerebrosidase Inhibitors: qHTS Assay for Human alpha-Galactosidase at pH 4.5 (AID 992)
Sequence of Alpha-galactosidase A (Homo sapiens) (P06280 whole entry, looked up): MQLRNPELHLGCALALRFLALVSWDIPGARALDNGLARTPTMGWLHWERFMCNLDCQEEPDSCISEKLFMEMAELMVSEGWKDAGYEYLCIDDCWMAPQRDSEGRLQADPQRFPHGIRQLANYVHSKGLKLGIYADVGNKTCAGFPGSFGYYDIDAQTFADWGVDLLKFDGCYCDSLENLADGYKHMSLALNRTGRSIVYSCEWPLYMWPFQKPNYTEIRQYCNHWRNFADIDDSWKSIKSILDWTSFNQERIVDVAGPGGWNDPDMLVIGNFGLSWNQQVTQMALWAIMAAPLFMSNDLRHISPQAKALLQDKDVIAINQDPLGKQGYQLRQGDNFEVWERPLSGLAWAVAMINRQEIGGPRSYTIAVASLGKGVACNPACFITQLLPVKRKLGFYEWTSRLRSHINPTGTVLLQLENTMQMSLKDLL
How it was run: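 Concentration-response curves (0.7 nM to 77 uM final) were modeled with the Hill equation to give AC50. Reactions: 2 nM enzyme, 80 uM fluorogenic alpha-galactoside, pH 4.5 citric acid buffer, 20 min, room temperature.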

[23] = measured here: cell count channel max response
[24] = measured here: lipid channel max response

For `C[C@@H](CCc1ccc(O)cc1)NCCc1ccc(O)c(O)c1`, which activity change, negative = inhibition ([1]; at 17.2 µM (top of the series)) is on record?
The activity change, negative = inhibition was 1.11% (inactive).

And the activity change, negative = inhibition ([1]; at 38 µM (top of the series))?
Its activity change, negative = inhibition is -3.98% (inactive).

And the Potency [2]?
Its Potency is “inactive”.

And the activity change, negative = inhibition ([3]; at 17.2 µM (top of the series))?
The activity change, negative = inhibition was -17.4% (inactive).

What about the activity change, negative = inhibition ([3]; at 38 µM (top of the series)) of the same molecule?
Its activity change, negative = inhibition is -12.7% (inactive).

And the activity, negative = inhibition ([4]; at 17.2 µM (top of the series))?
Its activity, negative = inhibition is 13.9% (inactive).

What about the activity, negative = inhibition ([4]; at 38 µM (top of the series)) of the same molecule?
Its activity, negative = inhibition is -16.8% (inactive).

What about the Potency [5] of the same molecule?
Its Potency is > 46 µM (inactive) and > 20.6 µM (inactive).

What about the Potency [6] of the same molecule?
The Potency was > 46 µM (inactive) and > 20.6 µM (inactive).

And the Potency [7]?
The Potency was “inactive”.

And the Potency [8]?
Its Potency is “inactive”.

And the outcome [9]?
The outcome was “inactive”.

And the Potency [10]?
Its Potency is “inactive”.

And the Potency [11]?
The Potency was “inactive”.

And the outcome [12]?
The outcome was “inactive”.

What about the outcome [13] of the same molecule?
The outcome was “inactive”.

What about the activity change, negative = inhibition ([14]; at 25.7 µM (top of the series)) of the same molecule?
Its activity change, negative = inhibition is 0.472% (inactive).

What about the max response [14, 23] of the same molecule?
The max response was 1.22%.

What about the max response [14, 24] of the same molecule?
Its max response is 2.79%.

What about the Potency [15] of the same molecule?
Its Potency is “inactive”.

What about the Potency [16] of the same molecule?
The Potency was “inactive”.

And the Potency [17]?
The Potency was “inactive”.

And the Potency [18]?
Its Potency is “inactive”.

Which activity change, negative = inhibition ([1]; at 38 µM (top of the series)) does the source give for `CC(C)(C)NC[C@H](O)COc1cccc2[nH]c(=O)[nH]c12` here?
The activity change, negative = inhibition was -7.21% (inactive).

And the Potency [2]?
Its Potency is “inactive”.

And the Potency [5]?
Its Potency is > 46 µM (inactive).

And the Potency [6]?
The Potency was > 46 µM (inactive).

What about the Potency [7] of the same molecule?
The Potency was “inactive”.

What about the Potency [8] of the same molecule?
Its Potency is “inactive”.

What about the outcome [9] of the same molecule?
The outcome was “inactive”.

What about the Potency [19] of the same molecule?
The Potency was “inactive”.

What about the Potency [20] of the same molecule?
The Potency was “inactive”.

And the Potency [21]?
Its Potency is “inactive”.

What about the Potency [11] of the same molecule?
Its Potency is “inactive”.

What about the outcome [12] of the same molecule?
The outcome was “inactive”.

What about the outcome [22] of the same molecule?
Its outcome is “inactive”.

And the outcome [13]?
Its outcome is “inactive”.

What about the activity change, negative = inhibition ([14]; at 57.5 µM (top of the series)) of the same molecule?
Its activity change, negative = inhibition is -4.86% (inactive).

What about the max response [14, 23] of the same molecule?
The max response was -1.97%.

What about the max response [14, 24] of the same molecule?
Its max response is -5.55%.

And the Potency [16]?
The Potency was “inactive”.

And the Potency [17]?
Its Potency is “inactive”.

And the Potency [18]?
Its Potency is “inactive”.
